# Reference: PubChem BioAssay AID720706 (Broad Institute, 2013)
# Several values for one entry are separate records, joined by “and”; a condition that tells them apart may be missing. Identical values can stand only once. In all, about 350,000 compounds went through this assay and about 5,500 (1.6%) were called active.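 Rule for the calls: active = significant combined selectivity score with lowered wild-type GFP, culture density cut under 30%, mutant RFP and density less affected; inactive = any of these conditions unmet.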 The sample as a whole holds a higher share of actives than the screen did.
# Assay: reduced GFP signal of wild-type E. coli, primary screen, bacterial rRNA inhibitor project, GFP/RFP fluorescence, OD600, single point (AID 720706)
# Details: E. coli WT GFP vs humanized-ribosome RFP mutants, 24 h; GFP signal change (wild-type ribosome): stronger effect = lower value, DMSO median 0, no signal -100; OD600 change: measured here: OD600 growth, DMSO median 0, no signal -100; RFP signal change: measured here: RFP humanized mutant strains, DMSO median 0, no signal -100, concentration not given here
SMILES,GFP signal change (wild-type ribosome),OD600 change,RFP signal change
C[C@@H]1CN([C@H](C)CO)S(=O)(=O)c2ccc(C#CC3CC3)cc2O[C@H]1CN(C)C(=O)C1CCCCC1,-17.1% (inactive),-48%,15.7%
O=C([C@H]1[C@H](CO)[C@H]2Cn3c(ccc(-c4ccccc4)c3=O)[C@@H]1N2Cc1cccnc1)N1CCOCC1,5.29% (inactive),5.22%,0.504%
O=C(NCC[C@H]1CC[C@@H](NC(=O)c2ccncc2)[C@@H](CO)O1)Nc1ccc(Cl)cc1,-17.2% (inactive),-25.9%,-0.789%
COc1cc(/C=N/NC(=S)Nc2cccnc2)cc(OC)c1O,1.59% (inactive),0.97%,-1.01%
O=C(NCCc1c[nH]c2ccccc12)c1cc2ccccc2oc1=O,-5% (inactive),0.635%,-0.892%
COc1ccc(CN(C)C[C@@H]2Oc3ccc(NS(=O)(=O)c4cn(C)cn4)cc3C(=O)N([C@@H](C)CO)C[C@@H]2C)cc1,2.98% (inactive),9.11%,-0.744%
COCCNc1nc(-c2ccccc2)nc2c1oc1ccccc12,-38% (inactive),-50.5%,-2.59%
CCN(CC)S(=O)(=O)c1ccc(N2CCOCC2)c(NC(=O)c2ccc(=O)n(C)n2)c1,18.6% (inactive),11.8%,-3.6%
Cc1ccc(S(=O)(=O)N2CCN(C(=O)c3cccs3)CC2)cc1,0.592% (inactive),-2.53%,-0.742%
COCc1cn(CC[C@H]2CC[C@H](NC(=O)c3ccncc3)[C@H](CO)O2)nn1,1.82% (inactive),6.54%,-3.21%
Cc1ccccc1S(=O)(=O)N1CC(=O)N2[C@H](CO)[C@H](c3ccc(C#CCN(C)C)cc3)[C@H]2C1,4.6% (inactive),9.79%,0.298%
COc1ccccc1NC(=O)N[C@H]1CC[C@H](CCNS(=O)(=O)c2ccc(Cl)cc2)O[C@H]1CO,-12.2% (inactive),-10.8%,7.75%
C[C@H](CO)N1C[C@H](C)[C@@H](CN(C)S(C)(=O)=O)Oc2ccc(NC(=O)Nc3ccc4c(c3)OCO4)cc2CC1=O,-0.075% (inactive),5.52%,1.12%
C[C@H]1CN(C)C(=O)c2cc(N(C)C)ccc2O[C@H]1CN(C)C(=O)OC(C)(C)C,-3.1% (inactive),-2.56%,0.88%
Cc1cc(C(=O)O)ccc1[N+](=O)[O-],-5.96% (inactive),-5.09%,-0.268%
COc1cccc(S(=O)(=O)N2[C@@H]3CNC[C@H]2C3c2ccc(-c3ccccc3OC)cc2)c1 (some centres undefined),-57.9% (inactive) and 6.81% (inactive),-76.9% and 4.62%,-12.3% and 0.158%
CCCOc1ccc(NC(=O)CC2C(=O)N(C)C(=S)N2Cc2ccc3c(c2)OCO3)cc1 (centres undefined),-21.2% (active),-17.1%,1.22%
O=S(=O)(Nc1ccc(O)c2ccccc12)c1ccc(OC(F)(F)F)cc1,-28.6% (active),-14.2%,-9.13%
COCCNc1cc(-c2ccccc2)nc2cc(-c3cccc(F)c3)nn12,-14.8% (active),8.3%,-4.74%

SMILES,GFP signal change (wild-type ribosome),OD600 change,RFP signal change
COc1ccc2c3c(n(C)c2c1)[C@H](CO)N(Cc1cccnc1)CC31CCN(Cc2cccnc2)CC1,-3.41% (inactive),7.26%,0.685%
Cc1cc2cc(CN(Cc3cccs3)Cc3nnnn3CC3CCCO3)c(=O)[nH]c2cc1C (centres undefined),-7.06% (inactive),-4.84%,-2.86%
COCc1cn(CC[C@H]2CC[C@H](NC(=O)Cc3cccnc3)[C@H](CO)O2)nn1,-2.43% (inactive),-1.71%,-2.1%
COCC#Cc1cnc2c(c1)C(=O)N([C@H](C)CO)C[C@@H](C)[C@@H](CN(C)Cc1ccccc1F)O2,4.01% (inactive),9.71%,-0.92%
O=C(C[C@@H]1C[C@@H]2c3cc(NC(=O)c4ccc5c(c4)OCO5)ccc3O[C@@H]2[C@H](CO)O1)NCC1CC1,-0.47% (inactive),-2.45%,1.83%
O=C(NC(=S)Nc1ncccn1)c1ccccc1Br,-2.07% (inactive),4.96%,-3.8%
O=C(C[C@H]1C[C@H]2c3cc(NC(=O)Nc4ccc(C(F)(F)F)cc4)ccc3O[C@H]2[C@@H](CO)O1)NCc1cccnc1,3.1% (inactive),2.56%,-0.972%
O=S(=O)(NCCOc1cccc2cccnc12)c1ccc(F)cc1,-21.1% (active),-16%,1.43%
C=CCC1(C#N)C(=S)NC(C)=C(C(=O)OCC)C1c1ccccc1 (centres undefined),-26.3% (active),-19.2%,-3.7%
C[C@@H]1CN([C@H](C)CO)C(=O)c2cc(NC(=O)C3CCCCC3)ccc2O[C@@H](C)CCCCO[C@H]1CN(C)S(C)(=O)=O,-1.08% (inactive),0.309%,-2.76%
Cn1c(SCC(=O)c2cccs2)nnc1-c1ccco1,1.2% (inactive),2.27%,0.555%
O=C(C[C@H]1CC[C@@H]2[C@H](COC[C@H](O)CN2S(=O)(=O)c2ccccc2)O1)N1CCOCC1,6.11% (inactive),11.2%,-4.33%
COCCNC(=O)/C(C#N)=C/c1nc(N(C)C)n(-c2ccc(F)cc2)c1Cl,23.8% (inactive),16.1%,2.57%
O=C(COC(=O)Cc1c[nH]c2ccccc12)NCCc1ccccc1,1.61% (inactive),-7.07%,1.57%
CC1CCc2[nH]c3ccc(C(=O)N(C)CC(=O)Nc4cccc(F)c4)cc3c2C1 (centres undefined),-34% (inactive),-74.6%,-1.58%
COc1ccc(NC(=O)N(C)C[C@@H]2Oc3ccc(NS(=O)(=O)c4ccc(Cl)cc4)cc3C(=O)N([C@H](C)CO)C[C@@H]2C)cc1,-1.87% (inactive),-3.81%,4.46%
C[C@@H]1CN([C@@H](C)CO)S(=O)(=O)c2ccc(C#Cc3cccnc3)cc2O[C@@H]1CN(C)C,11% (inactive),15.5%,0.337%
COc1ccc(OC)c(-c2csc(NC(=O)COC(=O)C3CC3)n2)c1,-18% (active),-4.55%,5.3%
O=C(NCCCc1ccccc1)C(=O)c1c[nH]c2ccccc12,0.21% (inactive),-1.22%,-2.69%
